Rows were chosen to be rich in hits. Some 3.1% of all compounds tested hit in one or more screens of this group.
ABHD5-PLIN5 inh = blocks binding of human ABHD5 to perilipin-5. Q00G26+Q8WTS1. Split G. princeps luciferase complementation, luminescence, 4 h. inhibition, % at 4 µM. actives 0.78% (n = 360,000). AID 602281;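 active means inhibition above the mean inhibition across every tested compound plus 3 SD, cut at about 22% in these data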;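 further: 0% = DMSO only wells and the 100% control is not disclosed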
Target sequence (Q00G26 whole entry, looked up): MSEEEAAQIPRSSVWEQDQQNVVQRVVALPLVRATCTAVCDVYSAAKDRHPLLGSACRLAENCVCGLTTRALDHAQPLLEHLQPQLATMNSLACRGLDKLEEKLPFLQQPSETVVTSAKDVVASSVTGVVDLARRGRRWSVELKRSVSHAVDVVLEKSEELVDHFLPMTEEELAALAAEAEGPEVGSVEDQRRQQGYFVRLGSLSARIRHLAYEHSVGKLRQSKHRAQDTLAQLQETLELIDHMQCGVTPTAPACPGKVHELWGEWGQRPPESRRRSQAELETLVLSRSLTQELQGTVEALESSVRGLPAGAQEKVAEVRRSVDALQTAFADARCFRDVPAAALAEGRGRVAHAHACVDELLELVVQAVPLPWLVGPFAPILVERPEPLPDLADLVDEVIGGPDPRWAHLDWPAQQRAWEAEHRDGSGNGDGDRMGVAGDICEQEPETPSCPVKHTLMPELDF
Target sequence (Q8WTS1 whole entry, looked up): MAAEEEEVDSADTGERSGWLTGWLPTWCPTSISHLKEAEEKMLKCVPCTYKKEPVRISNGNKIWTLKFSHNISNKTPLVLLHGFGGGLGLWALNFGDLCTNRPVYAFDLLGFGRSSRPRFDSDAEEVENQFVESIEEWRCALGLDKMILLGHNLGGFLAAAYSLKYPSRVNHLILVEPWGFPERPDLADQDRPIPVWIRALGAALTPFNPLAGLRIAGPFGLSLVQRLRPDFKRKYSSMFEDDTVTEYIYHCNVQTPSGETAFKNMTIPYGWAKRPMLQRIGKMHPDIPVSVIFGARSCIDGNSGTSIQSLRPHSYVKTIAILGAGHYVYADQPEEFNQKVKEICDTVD
CF NFkB block = inhibitors of cystic fibrosis induced NF-kB | KKLEB NF-kB-GFP reporter, PAF-induced, GFP fluorescence overnight | inhibition, % at 5 µM | actives 0.86% (n = 360,000) | AID 588850;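 active means at least 50% inhibition at 5 µM, scaled per plate between neutral and stimulator controls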;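 further: PAF is a Pseudomonas aeruginosa culture filtrate used as stimulus; plate controls were PAF-stimulated DMSO wells for no effect and unstimulated DMSO wells for full effect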
MITF TRPM1 inh = MITF TRPM1 promoter inhibition in SK-MEL-5 cells; SK-MEL-5 TRPM1 promoter luciferase, 24 h; inhibition, % at 12.5 µM; actives 0.83% (n = 330,000); AID 488899;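 active means mean inhibition across replicates of 60% or more, whatever share of single replicates reaches that level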
Peg3 prom inh = inhibitors of Peg3 promoter; HeLa PEG-Prom luciferase reporter, luminescence, overnight; inhibition, % at 20 µM; actives 1.7% (n = 360,000); AID 588405;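 active means inhibition of at least 50% at 20 µM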
HIF-2a inh = inhibitors of HIF-2a; actives 0.72% (n = 360,000); 786-0 RCC cells HIF-2a reporter, luciferase luminescence, overnight; AID 624352; inhibition, % at 18.8 µM;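 active means inhibition of the luminescence signal of 40% or more relative to plate controls, in a single-dose primary screen at 18.75 µM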
KKLEB tox = counter-screen for CF NF-kB inhibitors: cytotoxicity. activity change (cytotoxicity), % at 5 µM. KKLEB CF airway cells viability, ATPlite luminescence, overnight; stronger effect = lower value; cells stimulated with P. aeruginosa culture filtrate. AID 602141. actives 0.36% (n = 360,000);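 active means corrected activity change at or below -50% at 5 µM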
CF NFkB inh conf = CF NF-kB inhibition confirmation, single concentration | shares compounds with CF NFkB block | KKLEB CF airway cells, PAF-induced NF-kB-GFP fluorescence, overnight | inhibition, % at 5 µM | actives 64% (n = 1,300) | AID 602472; in the data active means inhibition above about 40%;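 further: stimulus PAF is a Pseudomonas aeruginosa filtrate and not platelet activating factor; plate controls were DMSO wells with stimulus for no effect and unstimulated DMSO wells for full effect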
* hit, by the source's call.

`CC(=O)Nc1cncc(-c2cccc(S(C)(=O)=O)c2)n1` gave ABHD5-PLIN5 inh 0.1, CF NFkB block 8.3, Peg3 prom inh -4.1, HIF-2a inh 0.0 and KKLEB tox -6.5.
Screening CCOC(=O)Cc1nnc2c(Nc3ccc(Cl)cc3)nc3nonc3n12 returned ABHD5-PLIN5 inh -6.4, CF NFkB block 50.7*, MITF TRPM1 inh 0.4, Peg3 prom inh 48.6, HIF-2a inh 7.2, KKLEB tox -20.9 and CF NFkB inh conf 59.3*.
For Cc1ccc(N2CC(=O)Nc3c(oc4nc(-c5ccccc5)cc(C)c34)C2=O)cc1 the results were ABHD5-PLIN5 inh -3.2, CF NFkB block 9.0, MITF TRPM1 inh 8.0, Peg3 prom inh 24.9, HIF-2a inh 15.2 and KKLEB tox -1.7.
Cc1cccn2c(=O)c3cc(S(=O)(=O)c4ccc(F)cc4)c(=N)n(Cc4ccco4)c3nc12 was read as ABHD5-PLIN5 inh 20.2, CF NFkB block 75.5*, MITF TRPM1 inh -12.5, Peg3 prom inh 31.3, HIF-2a inh 8.7, KKLEB tox 9.7 and CF NFkB inh conf 5.4.
`c1ccc2nc(-c3ccc(N4CCOCC4)cc3)ccc2c1` gave ABHD5-PLIN5 inh -1.3, CF NFkB block -19.5, MITF TRPM1 inh 54.3, Peg3 prom inh 31.8, HIF-2a inh -8.8 and KKLEB tox -46.3.
O=C1c2ccccc2[C@@H]2Cc3csc[n+]3[C@H]12 was read as ABHD5-PLIN5 inh -15.3 and HIF-2a inh 6.8.
Screening CCO[C@H]1c2c(ccc3ccc(=O)oc23)OC(C)(C)[C@@H]1O returned ABHD5-PLIN5 inh 0.8, CF NFkB block 8.5, MITF TRPM1 inh 2.6, Peg3 prom inh -9.9, HIF-2a inh 19.5 and KKLEB tox -2.0.
Screening CN(Cc1ccccc1)c1ncnc(N)c1[N+](=O)[O-] returned ABHD5-PLIN5 inh -3.4, CF NFkB block 66.8*, MITF TRPM1 inh -25.1, Peg3 prom inh -4.8, HIF-2a inh 11.3, KKLEB tox -8.8 and CF NFkB inh conf 60.9*.
Screening CCCC(=O)O[C@]1(C(=O)CCl)[C@@H](C)C[C@H]2[C@@H]3CCC4=CC(=O)C=C[C@]4(C)[C@@]3(F)C(=O)C[C@@]21C returned ABHD5-PLIN5 inh -2.9, CF NFkB block 90.6*, MITF TRPM1 inh -10.6, Peg3 prom inh -1.5, HIF-2a inh 31.4, KKLEB tox -2.6 and CF NFkB inh conf 1.8.
COc1cccc(-c2c(C(=O)N/N=C/c3sccc3C)nnn2-c2nonc2N)c1 was read as ABHD5-PLIN5 inh -3.4, CF NFkB block 50.2*, MITF TRPM1 inh -15.4, Peg3 prom inh 39.1, HIF-2a inh 20.1, KKLEB tox -9.5 and CF NFkB inh conf 34.8.
`COc1ccc(-c2ccc([C@H]3[C@H]4C=CC[C@@H](C)[C@@H]4C(=O)N3Cc3ccccc3)c(F)c2)cc1C` gave ABHD5-PLIN5 inh 0.1, CF NFkB block 26.3, MITF TRPM1 inh 3.3, Peg3 prom inh 7.7, HIF-2a inh 35.0 and KKLEB tox -9.2.
Screening O=C(/C=C/[C@H]1O[C@@H](n2ccc(=O)[nH]c2=O)[C@H](O)[C@@H]1O)N1CCN(Cc2ccc(F)cc2)CC1 returned ABHD5-PLIN5 inh -7.6, CF NFkB block -15.8, Peg3 prom inh 14.4, HIF-2a inh 17.9 and KKLEB tox 4.6.
For COc1ccc(-c2c([C@H]3[C@H]4C=CC[C@@H](C)[C@@H]4C(=O)N3Cc3ccccc3)ccc3ccccc23)cc1OC the results were ABHD5-PLIN5 inh 6.8, CF NFkB block 62.2*, MITF TRPM1 inh 12.5, Peg3 prom inh -1.8, HIF-2a inh 14.6, KKLEB tox -23.7 and CF NFkB inh conf 45.6*.
`Cc1ccc2nc(SCC(=O)c3c(C)[nH]c4ccccc34)[nH]c2c1` gave ABHD5-PLIN5 inh 12.0, CF NFkB block 0.0, MITF TRPM1 inh -7.8, Peg3 prom inh -51.4, HIF-2a inh -156.3 and KKLEB tox -5.2.
`CCOC(=O)c1ccc2c(c1)nc(SC/C(O)=C(\C#N)c1nc3ccccc3[nH]1)n2CC` gave ABHD5-PLIN5 inh -2.0, CF NFkB block 66.3*, MITF TRPM1 inh 18.3, Peg3 prom inh 5.8, HIF-2a inh -28.7, KKLEB tox -38.5 and CF NFkB inh conf 59.0*.
Screening CN=c1sc(C(=O)Nc2ccccc2)c(C)n1C returned ABHD5-PLIN5 inh -1.6, CF NFkB block 0.5, MITF TRPM1 inh 15.9, Peg3 prom inh -9.5, HIF-2a inh -7.5 and KKLEB tox 12.8.

Screens as filed in PubChem.
